High-throughput results as filed in PubChem.
KB-3-1 cytotox: kills parental KB-3-1 adenocarcinoma cells; KB-3-1 viability, CellTiter-Glo ATP luminescence, 72 h; Potency, µM (highest dose often 46.1 µM), most hits filed as cytotoxic; 400,000 compounds, 1.4% hits; further: on the % scale 0 is the no-effect control and ±100 the full control effect; nearly all actives have a fitted effect of over 60% in size
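Using CellTiter-Glo luminescence, growth of non-resistant KB-3-1 adenocarcinoma cells is assessed 72 h after pin-tool compound addition at 37 °C. Normalized responses across the concentration series yield fitted curves.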
MCF10A rereplic: induces DNA re-replication in MCF 10a normal breast cells | MCF 10A DNA re-replication, Hoechst nuclear intensity, 48 h | 350,000 compounds, 2.9% hits | Potency, µM (doses to about 46.1 µM), inactives show at the highest dose activity, positive = re-replication, most hits filed as activators; further: % of control where 0% means no effect; nearly all actives have a fitted effect of over 50% in size
RORgamma inh: inhibitors of mouse ROR gamma transcriptional activity; Potency, µM (top dose mostly 53.6 µM), inactives show top-dose activity change, negative = inhibition, actives largely listed as inhibitors; P51450; 310,000 compounds, 5.4% hits; Drosophila S2 Gal4-RORgamma UAS-luciferase reporter, 20 h; further: on the % scale 0 is the no-effect control and ±100 the full control effect; nearly all actives have a fitted effect of over 60% in size
Target sequence (P51450 whole entry, looked up, the tested form may be a part): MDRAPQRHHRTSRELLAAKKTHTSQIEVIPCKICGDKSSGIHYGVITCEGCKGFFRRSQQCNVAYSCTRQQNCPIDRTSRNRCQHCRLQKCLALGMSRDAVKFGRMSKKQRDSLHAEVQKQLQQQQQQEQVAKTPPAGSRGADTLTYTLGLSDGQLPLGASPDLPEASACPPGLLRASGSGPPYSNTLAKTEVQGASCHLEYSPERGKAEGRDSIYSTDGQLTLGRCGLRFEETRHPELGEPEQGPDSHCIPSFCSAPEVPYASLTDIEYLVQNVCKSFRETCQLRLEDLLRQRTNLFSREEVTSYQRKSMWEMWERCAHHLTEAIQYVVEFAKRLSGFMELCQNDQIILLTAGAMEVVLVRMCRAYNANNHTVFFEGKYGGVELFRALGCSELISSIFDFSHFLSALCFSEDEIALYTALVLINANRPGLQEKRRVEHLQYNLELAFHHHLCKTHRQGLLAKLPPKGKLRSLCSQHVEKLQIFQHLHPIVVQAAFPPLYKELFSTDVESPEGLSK
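Read-out: Photinus luciferase luminescence; inhibitors lower reporter signal. Insect Schneider cells with Gal4-ROR gamma fusion under metallothionein promoter, UAS reporter; 700 uM final copper sulfate induction, 20 hr, ambient temperature.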
SW480 rerep: induces DNA re-replication in SW480 colon adenocarcinoma cells. AID 624297. SW480 DNA re-replication, Hoechst DNA content imaging, 48 h. 340,000 compounds, 1.8% hits. Potency, µM (series often up to 46.1 µM), without a hit: top-dose re-replication activation, hits mostly activators; further: % of control where 0% means no effect; nearly all actives have a fitted effect of over 55% in size
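Hoechst fluorescence of nuclei (405 nm excitation, 500-530 nm emission) measured by plate-scanning imager after 48 hr compound exposure at 37 C; re-replication scored as increased number of nuclei with elevated intensity.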
Gal4-VP16 FLuc: inhibits Gal4-VP16 luciferase reporter, ROR gamma counter-screen; Potency, µM (highest dose often 53.6 µM), inactives show at the highest dose activity, negative = inhibition, hits mostly inhibitors; 310,000 compounds, 3.5% hits; AID 2546; Drosophila S2 Gal4-VP16 UAS-luciferase, luminescence, 20 h;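 further: Gal4-VP16 expression switched on by copper sulfate through the metallothionein promoter; on the % scale 0 is the no-effect control and ±100 the full control effect; nearly all actives have a fitted effect of over 50% in size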
KB-V1 MDR tox: KB-V1 MDR subline cytotoxicity; AID 1347076; Potency, µM (highest dose often 46.1 µM), usual class: cytotoxic; 400,000 compounds, 3.4% hits; KB-V1 MDR cells viability, CellTiter-Glo, 72 h; further: on the % scale 0 is the no-effect control and ±100 the full control effect; nearly all actives have a fitted effect of over 60% in size
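Cytotoxicity toward P-gp-expressing KB-V1 cells was determined as loss of CellTiter-Glo luminescence after 72 h at 37 degrees C. Compounds were tested in quantitative HTS format across a concentration range, with curves fitted to normalized data.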
* marks the source's active call; other numbers are inactive results; i = inactive; ? = inconclusive; . = no result given; [ ] = dose if it differs, or a comment. The list is not random: actives were taken first. Their share in the collection is about 10%. The call rests on the fitted dose curve; in most records, active means well fitted curve in the direction sought with a large enough effect; inconclusive means small, poorly fitted or top-dose-only effect, or another doubt; inactive means no such curve, though single readings can be large; an effect the other way counts as inactive or inconclusive. Potency means the concentration at half of the fitted maximal effect.

SMILES	KB-3-1 cytotox	MCF10A rereplic	RORgamma inh	SW480 rerep	Gal4-VP16 FLuc	KB-V1 MDR tox
Cc1ccc(C(=O)OCn2ncc(Cl)c(Cl)c2=O)cc1	4.6µM*	3.7µM*	25%	?	-12%	?
COc1ccccc1NC(=O)Cn1c(=O)n(Cc2ccco2)c(=O)c2oc3ccccc3c21	i	.	.	.	.	i
O=[S+]([O-])([O-])c1ccc2c(c1)cc([S+](=O)([O-])[O-])c1nn(-c3ccc(/C=C/c4ccc(-n5nc6c([S+](=O)([O-])[O-])cc7cc([S+](=O)([O-])[O-])ccc7c6n5)cc4[S+](=O)([O-])[O-])c([S+](=O)([O-])[O-])c3)nc12	?	.	.	.	.	i
O=C1/C(=N\S(=O)(=O)c2cccs2)C([n+]2cccc(Cc3ccccc3)c2)=C([O-])c2ccccc21	?	0%	?	8.2µM*	?	i
COC(=O)c1sc(NC(=O)COc2cccc3ccccc23)nc1C	i	18µM*	-9%	-3%	-3%	?
O=CC(=O)c1ccc(Cl)cc1	i	.	.	.	.	i
COc1ccc(-c2cc(C(=O)OCC(=O)N(C)C)c3ccccc3n2)cc1	i	1%	11%	-10%	-8%	i
O=C(/C=C/c1cn(CC(O)CN2CCCCCC2)c2ccccc12)c1ccccc1 (stereo not given)	?	.	.	.	.	i
Cc1ccccc1NC(=O)CN1C(=O)NC(C)(c2ccc3c(c2)OCO3)C1=O (stereo not given)	i	-3%	23%	-3%[9.22 µM]	0%	i
COc1ccc(C(=O)NCC(c2ccc3c(c2)OCO3)N2CCN(c3ccccc3F)CC2)cc1 (stereo not given)	i	.	.	.	.	i
COc1ccc(/C=C2\C=Cc3ccccc32)cc1OC	i	.	.	.	.	i
N#CC1=C(C2CC2)CC(c2ccccc2)C(C#N)=C1N (stereo not given)	i	2%	-7%	3%	15%	23µM*
Cc1c(/C=N/Nc2nc3ccccc3[nH]2)c2ccccc2n1C	?	16µM*	5µM*	?	?	?
COc1ccc(-c2nc(CNC(=O)Nc3ccccc3)c(C)o2)cc1	i	.	.	.	.	i
COc1cccc(CC2(CO)CCCN(Cc3ccccc3Cl)C2)c1 (stereo not given)	i	4.6µM*	-23%	-10%	7%	?
CCCCCCCc1ccc(C2NC(=S)NC3=C2C(=O)c2ccccc23)cc1 (stereo not given)	i	-2%	5.6µM*	1%	?	i
CCOC(=O)Cc1csc(N/N=C/c2cccc([N+](=O)[O-])c2)n1	i	0%	?	4%	-22%	i
CC(=O)OC[C@@H]1O[C@H](C/C=N\O[C@@H](C)CN2CCCc3nc(C)c(C)cc32)C=C[C@@H]1OC(C)=O	.	.	-17%[10 µM]	.	7%[10 µM]	.
COC(=O)c1cn(CC(=O)N2CCCCCC2)c2ccccc12	i	1%	27%	-1%[9.22 µM]	-5%	i
Cc1cc(=O)[nH]c(N/N=C/c2ccccc2Cl)n1	i	?	-5%	11%	16%	i
CCCCCNc1nc(N2CCCC2)c2c(c1C#N)CCN(C)C2	?	11µM*	-32%	?	-4%	23µM*
CCOc1ccc(/C=N/NC(=O)CC(=O)NCc2ccccc2)cc1	i	-2%	-2%	5%	-19%	i
CC(C)Oc1ccc(C(CCNCc2ccc(O)cc2)c2ccccc2)cc1 (stereo not given)	?	?	?	18%	-3%	18µM*
CC(C)(C)NC(=O)NC(=O)CN1CCN(C(c2ccccc2)c2ccccc2)CC1	i	11%	?	15%	3%	21µM*
CC(=O)Nc1ccc(NC(=O)c2ccc(CN3CCc4ccccc4C3)cc2)cc1	i	2%	12%	-11%	-7%	i
SMILES	KB-3-1 cytotox	MCF10A rereplic	RORgamma inh	SW480 rerep	Gal4-VP16 FLuc	KB-V1 MDR tox
O=C(N/N=C/c1ccccc1Cl)c1[nH]c2ccc(Br)cc2c1-c1ccccc1	?	?	?	?	?	5.8µM*
Cc1nc2scc(C)n2c(=O)c1S(=O)(=O)NCCc1ccccc1	i	6%	7%	6%	1%	i
COc1ccccc1NC(=O)N(C)C[C@H]1Oc2ncc(C#CCN(C)C)cc2C(=O)N([C@H](C)CO)C[C@H]1C	i	.	.	.	.	i
CCCCN(CC)Cc1ccc(CNC(=S)Nc2c(C)cc(C)cc2C)o1	i	13%	3.2µM*	-7%	6.3µM*	?
N#C/C(=C\c1ccc(-c2ccc(C(=O)O)cc2)o1)c1nc2ccccc2[nH]1	i	?	8%	-10%	6%	i
COc1ccc(CN=C2NN=C(c3ccccc3)CS2)cc1	i	?	2µM*	?	-2%	i
O=C(CC12CC3CC(CC(C3)C1)C2)N1CCCOC1	i	-1%	2%	-16%	-2%	i
COc1cc2c(cc1OC)C(C)N(C(=O)Nc1ccc(F)cc1)CC2 (stereo not given)	13µM*	?	17%	?	6%	12µM*
CCN(CC)S(=O)(=O)c1ccc2c(c1)N(CC(=O)NCCCN1CCN(c3ccc(OC)cc3)CC1)C(=O)CO2	i	.	.	.	.	i
O=C(Nc1cc(Cl)ccc1Cl)c1ccco1	i	0%	32%	-1%	4%	i
COCCNC(=O)c1cc2sc3ccccc3c2s1	i	0%	-17%	-5%	-13%	i
COC(=O)c1ccc(C(=O)N2CCCCCC2(C)C(=O)NC(C)C)cc1 (stereo not given)	i	.	.	.	.	i
C/C(=N\NC(=O)c1ccccc1OCc1ccc(F)cc1)c1ccccn1	12µM*	24%	.	2%	.	?
O=C(CN1/C(=C(/O)c2ccccc2)C(=O)c2ccccc2S1(=O)=O)c1ccccc1	?	6%	?	-5%	?	1.5µM*
O=C(CS(=O)(=O)Cc1ccccc1)Nc1nc2c(s1)CCCC2	i	-6%	31%	0%[9.22 µM]	15%	i
CNC(=S)Nc1ccc([N+](=O)[O-])c(C)c1	i	1%	10µM*	2%	?	i
O=[n+]1ccn([O-])c2ccccc21	.	-1%	0%	-4%	2%	.
Cc1ccc(C(=O)N/N=C\C=C\c2ccc(Br)cc2)cn1	i	11%	0.56µM*	?	2.2µM*	i
O=C(NC(=S)Nc1ccc2c(c1)OCCO2)c1cccc(Br)c1	i	2%	5µM*	-4%	?	i
CSc1ccccc1NC(=S)NC1CCCCC1	i	-1%	3.5µM*	-4%	?	i
